Three targets from the supplement of paper PMC12067093, “Discovery and optimisation of a covalent ligand for TRIM25 and its application to targeted protein ubiquitination” (Chemical Science, 2025) can be followed below.

Of roughly 21,000 targets only a part is listed; those with the largest changes were picked by preference.

Compound in the assay: Cc1cc(ccc1-c1ccccc1)C(=O)N1CCCN(CC1)C(=O)CCl [compound 10]
The assay is described as follows: probe-labelled cysteine peptide fold change vs DMSO (competition) (log2 fold change); higher = less target engagement (more negative = stronger competition). The note with it: THP-1, incubation time: 4 h.
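Further: competitive profiling in live THP-1 cells: cysteine peptides tagged with an iodoacetamide desthiobiotin (IA-DTB) probe, intensity after compound treatment relative to DMSO-treated cells.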

Sequence of UniProt Q9Y4C1 (Q9Y4C1 whole entry, looked up): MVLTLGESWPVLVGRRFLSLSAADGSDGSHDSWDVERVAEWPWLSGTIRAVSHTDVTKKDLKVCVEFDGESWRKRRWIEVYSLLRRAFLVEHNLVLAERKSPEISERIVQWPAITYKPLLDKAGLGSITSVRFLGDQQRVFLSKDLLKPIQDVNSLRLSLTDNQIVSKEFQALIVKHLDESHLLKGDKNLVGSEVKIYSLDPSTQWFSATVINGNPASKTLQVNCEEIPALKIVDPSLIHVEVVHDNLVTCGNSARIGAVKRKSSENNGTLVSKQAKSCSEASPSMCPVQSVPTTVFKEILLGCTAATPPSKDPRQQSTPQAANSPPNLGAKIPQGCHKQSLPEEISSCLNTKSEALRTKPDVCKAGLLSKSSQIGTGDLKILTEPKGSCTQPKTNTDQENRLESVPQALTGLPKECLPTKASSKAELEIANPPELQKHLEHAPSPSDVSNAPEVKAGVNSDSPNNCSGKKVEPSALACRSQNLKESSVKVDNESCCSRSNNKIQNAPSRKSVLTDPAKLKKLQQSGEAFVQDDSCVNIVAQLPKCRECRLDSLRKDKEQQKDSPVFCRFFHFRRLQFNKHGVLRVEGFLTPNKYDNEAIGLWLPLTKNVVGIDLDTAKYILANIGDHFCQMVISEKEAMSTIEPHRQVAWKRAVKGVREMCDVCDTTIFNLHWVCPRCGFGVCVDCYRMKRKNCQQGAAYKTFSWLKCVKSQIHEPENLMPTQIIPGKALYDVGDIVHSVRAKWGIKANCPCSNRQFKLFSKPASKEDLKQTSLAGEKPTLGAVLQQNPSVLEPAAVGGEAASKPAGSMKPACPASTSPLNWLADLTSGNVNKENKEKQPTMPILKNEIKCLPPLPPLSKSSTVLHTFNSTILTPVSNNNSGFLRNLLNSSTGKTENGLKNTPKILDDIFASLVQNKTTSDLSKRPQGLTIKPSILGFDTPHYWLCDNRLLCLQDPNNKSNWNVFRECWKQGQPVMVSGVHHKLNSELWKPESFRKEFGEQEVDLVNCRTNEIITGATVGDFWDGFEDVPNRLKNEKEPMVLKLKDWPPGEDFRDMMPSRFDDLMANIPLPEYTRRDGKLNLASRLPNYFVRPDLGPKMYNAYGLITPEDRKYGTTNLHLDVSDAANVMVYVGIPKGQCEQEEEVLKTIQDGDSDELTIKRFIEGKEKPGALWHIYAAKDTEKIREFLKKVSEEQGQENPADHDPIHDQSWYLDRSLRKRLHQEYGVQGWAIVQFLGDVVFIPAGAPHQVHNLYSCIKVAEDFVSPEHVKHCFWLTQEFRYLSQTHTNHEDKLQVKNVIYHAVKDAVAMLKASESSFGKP
Sequence of UniProt Q8WVV9 (Q8WVV9 whole entry, looked up): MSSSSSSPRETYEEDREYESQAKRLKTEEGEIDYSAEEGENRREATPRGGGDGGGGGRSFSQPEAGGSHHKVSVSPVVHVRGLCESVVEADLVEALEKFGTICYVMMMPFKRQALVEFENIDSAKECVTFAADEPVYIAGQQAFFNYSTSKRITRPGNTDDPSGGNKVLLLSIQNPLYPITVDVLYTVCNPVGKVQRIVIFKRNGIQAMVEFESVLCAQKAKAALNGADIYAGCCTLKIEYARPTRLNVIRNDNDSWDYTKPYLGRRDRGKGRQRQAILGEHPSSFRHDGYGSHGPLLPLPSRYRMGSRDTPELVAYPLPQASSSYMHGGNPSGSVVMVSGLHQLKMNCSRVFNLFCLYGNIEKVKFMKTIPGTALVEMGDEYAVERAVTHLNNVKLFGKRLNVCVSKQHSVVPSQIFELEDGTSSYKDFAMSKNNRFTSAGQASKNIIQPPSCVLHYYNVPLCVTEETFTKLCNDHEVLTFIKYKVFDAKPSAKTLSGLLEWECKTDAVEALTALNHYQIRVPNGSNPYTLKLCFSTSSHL

“HNRNPLL_Q8WVV9_505_TLSGLLEWECKTDAVEALTALNHYQIR (UniProt Q8WVV9)”: the “probe-labelled cysteine peptide fold change” value was -0.0924 (10 µM) and -0.402 (50 µM).
Consider “HNRNPK_P61978_184+185_LFQECCPHSTDRVVLIGGKPDR (UniProt P61978)”, for which the “probe-labelled cysteine peptide fold change” value (10 µM) is -0.234 and the “probe-labelled cysteine peptide fold change” value (50 µM) was -1.28.
In the case of “KDM3A_Q9Y4C1_467_AGVNSDSPNNCSGK (UniProt Q9Y4C1)”, the “probe-labelled cysteine peptide fold change” value was -0.0265 (10 µM) and 0.0124 (50 µM).
